# Measurements as given in PubChem BioAssay AID624111 (Johns Hopkins Ion Channel Center, 2012).
# Out of some 4,000 compounds screened, about 60 (2%) were called active.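 The calls were made as follows: active = duplicate-averaged calcium fluorescence ratio at least three times the standard deviation of buffer wells, a nonspecific response in parental cells; inactive = the rest.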 Only a selection was taken, and actives are over-represented in it overall.
# Test: nonspecific calcium signal in parental HEK293, confirmation, counter-screen for MrgX1 antagonist project, parental HEK293 cells, Fluo-4 calcium flux (AID 624111)
# Settings: parental HEK293, Fluo-4 calcium fluorescence, FDSS; at 10 µM
row,Structure (SMILES),fluorescence ratio F(max-min)/F0
1,O=c1cc(CSc2ccccn2)nc(N2CCN(c3ccccc3)CC2)[nH]1,inactive
2,CN1C(CC(=O)Nc2ccc(Br)cc2)c2ccccc2CC1(C)C (stereo not drawn),inactive
3,FC(F)(F)c1cc(-c2cccs2)nc(NCc2ccco2)n1,inactive
4,Cc1ccc2c(C)c(C(=O)N(C)CCC3CCCCO3)oc2c1C (stereo not drawn),inactive
5,Cc1cc(Br)ccc1NC(=O)c1cnc(N2CCN(c3ccccn3)CC2)c2ccccc12,inactive
6,O=C(Nc1ccc(Br)cc1F)C1CC(=O)N(C2CCCCC2)C1 (stereo not drawn),inactive
7,COC(=O)Cn1c(O)c(N=NC(=O)OC)c2ccccc21,inactive
8,Clc1ccc(-c2nc3ccccn3c2CN2CCSCC2)cc1,inactive
9,COc1cc(C)c(C)cc1S(=O)(=O)N1CCCc2ccccc21,inactive
10,O=C(CSc1c2c(nc3ccc(Cl)cc13)CCCC2)NCc1ccco1,inactive
11,CCc1ccc2nc3sc(C(=O)Nc4nnc(CC)s4)c(N)c3cc2c1,0.589 (active)
12,COc1ccc(C(=O)Nc2c(N)nc(SCC(=O)N3CCC(C)CC3)[nH]c2=O)cc1OC,inactive
13,CCCCOC(=O)CNc1nnc(SCC(=O)OCC)[nH]c1=O,inactive
14,Cc1nc(N2CCN(c3ccccn3)CC2)c2c(C)c(C(=O)Nc3ccc(F)c(Cl)c3)sc2n1,inactive
15,O=C(Nc1ccccc1N1CCOCC1)c1csc2c1CCCC2,inactive
16,COC(=O)Cc1cc(=O)n(-c2nc3ccccc3s2)[nH]1,inactive
17,COc1ccc(NC(=O)c2cc(-c3ccc(C)o3)nc3ccccc23)cc1,inactive
18,CC(=O)N(C)c1ccc(NC(=O)C(F)(F)F)cc1,inactive
19,COc1ccc(OC)c(Nc2nc3ccccc3n3cnnc23)c1,inactive
20,COc1ccc(C(=O)NNC(=S)NC(=O)c2ccccc2)cc1,inactive
21,CCN(CC)c1ccc2oc(=O)c(C)nc2c1,0.549 (active)
22,COc1ccc(S(=O)(=O)N2CCN(C(=O)NC3CCCCC3)CC2)cc1,inactive
23,O=C1Cc2ccccc2Sc2ccc(Cl)cc21,inactive

row,Structure (SMILES),fluorescence ratio F(max-min)/F0
1,CCOC(=O)C1=C(O)CSC1=Nc1cccc(Cl)c1,inactive
2,CCc1cc(=O)oc2cc(C)cc(OCC(=O)N3CCC[C@@H]3C(=O)O)c12,inactive
3,CC(C)(C)n1c(=O)[nH]c2c(c1=O)CCC2,inactive
4,COc1cc(CCC(=O)Nc2ccncc2Cl)cc(OC)c1OC,inactive
5,COC(=O)c1sccc1NS(=O)(=O)c1ccc(F)cc1F,inactive
6,Cc1cccc(NC(=O)C(C)N2C(=O)C3C4CC(C(Br)C4Br)C3C2=O)c1 (stereo not drawn),inactive
7,Cc1ccc2nc(-c3ccc(NC(=O)c4cccnc4)cc3)oc2c1,inactive
8,CC1CCN(S(=O)(=O)c2nnc(NC(=O)COc3ccccc3F)s2)CC1,inactive
9,Cc1ccc(Nc2nc(-c3ccc(O)cc3O)cs2)nc1,inactive
10,CCN(CC)CC(=O)Nc1nn(-c2ccccc2)nc1C(N)=O,inactive
11,O=C(CSc1nncn1-c1cccnc1)N1CCOCC1,inactive
12,CCOc1ccc2nc(/N=C/c3nc(-c4ccccc4)oc3O)sc2c1,0.438 (active)
13,COC(=O)c1ccc(C2C3=C(Nc4nnnn42)c2ccccc2OC3)cc1 (stereo not drawn),inactive
14,CC(=O)Nc1ccc(OC(=O)COc2ccc(Br)cc2)cc1,inactive
15,CN(CC(=O)Nc1ccccc1Cl)C(=O)COc1cccc2c1OC(C)(C)C2,inactive
16,CCOc1ccc(C2=CC(c3ccccc3)n3ncnc3N2)cc1 (stereo not drawn),inactive
17,Cc1c(C)c2c(OCC(=O)N[C@@H](C(=O)O)c3ccccc3)cc3c(c2oc1=O)CCC(C)(C)O3,inactive
18,CC(=O)N(C1=C(Cl)C(=O)c2ccccc2C1=O)c1ccc(C(=O)O)cc1,inactive
19,Cc1cccc(Cn2cnc3c(N)c(C)c(C)cc32)c1,inactive
20,COc1ccc(C(=O)NC(=S)NC2CCCCC2)cc1,inactive
21,CCc1cc2c(SCC(=O)Nc3ncc(Cl)c(C)c3Cl)ncnc2s1,inactive
22,C(=N\n1cnnc1)/c1cccnc1,inactive
23,CC(C)NC(=S)Nc1cccc2cnccc12,inactive

row,Structure (SMILES),fluorescence ratio F(max-min)/F0
1,Cc1cc2oc3ccc(NCCC4CCCN4C)cc3c(=O)c2cc1C (stereo not drawn),inactive
2,COC(=O)c1c(NC(=O)c2c(Cl)cnn2C)sc(C)c1C,inactive
3,Cc1cc(=O)oc2cc(NC(=O)C3CC(=O)N(Cc4ccccc4)C3)ccc12 (stereo not drawn),inactive
4,CCN(CC)c1ccc(C2C3CCCCC3(O)CCN2CC(=O)Nc2ccccc2)cc1 (stereo not drawn),inactive
5,O=C(Nc1nnc(-c2ccccc2)o1)c1cc(-c2cccs2)nc2ccccc12,inactive
6,NC(=O)c1c(Nc2nc3c(F)cccc3s2)sc2c1CCCC2,inactive
7,Cc1occc1C(=O)Nc1nnc(-c2ccncc2)s1,inactive
8,CCOc1ccc(C(=O)NC2CCN(S(=O)(=O)CC)CC2)cc1,inactive
9,Nc1ccc(Oc2ccc(Cl)cc2)cc1,inactive
10,CN(C)CCn1c(=S)[nH]c2ccc(Cl)cc2c1=O,inactive
11,COCCCNC(=O)C1CCN(c2ccc(N3CCOCC3)nn2)CC1,inactive
12,CCC1CCCCN1CCNC(=O)c1[nH]c(C)c(C(C)=O)c1C (stereo not drawn),inactive
13,COc1ccc(Nc2nnc(C)c3ccccc23)cc1,inactive
14,OCc1ccc(OCCCOc2cccc3cccnc23)cc1,inactive
15,CCOC(=O)N1CCN(C(=O)COCc2cc(-c3ccc4c(c3)OCO4)on2)CC1,inactive
16,Cc1nn(C(=O)c2ccoc2C)c(N)c1-c1ccccc1,inactive
17,COc1cccc(-c2cnc(OC(C)(C)C)nc2OC(C)(C)C)c1,inactive
18,CCNC(=O)c1c(O)c2cccc3c2n(c1=O)CC3,inactive
19,COCc1nnc(NC(=O)c2ccc3c(c2)OCO3)s1,inactive
20,Cc1cccn2c(=O)c(/C=C3\SC(=S)N(CC(C)C)C3=O)c(NCCCOC(C)C)nc12,0.164 (active)
21,CCOC(=O)c1c(NC(=O)CSc2cn(CC)c3ccccc23)sc2c1CCC2,inactive
22,Cc1ccnc(NC(=O)C(C)N2C(=O)c3ccccc3C2=O)c1 (stereo not drawn),inactive
23,O=C(c1cccc(S(=O)(=O)Nc2ccccc2Cl)c1)N1CCN(C(=O)c2ccco2)CC1,inactive

row,Structure (SMILES),fluorescence ratio F(max-min)/F0
1,CC1(C(=O)O)CCC(C(=O)Nc2ccc(Cl)c(Cl)c2)C1(C)C (stereo not drawn),inactive
2,N=C(N)SCc1cccc2ccccc12,inactive
3,Cc1cccc(-n2c(Cc3cc(=O)[nH]c(=O)[nH]3)nnc2SC(C)C)c1,inactive
4,CC(=O)N1c2ccc(S(=O)(=O)N3CCCC(C(=O)Nc4cccc(Cl)c4)C3)cc2CC1C (stereo not drawn),inactive
5,Fc1cccc(Cl)c1COc1ccc(-c2nnco2)cc1,inactive
6,Cc1cc(Nc2cc(N3CCN(C)CC3)nc(Sc3ccc(NC(=O)C4CC4)cc3)n2)n[nH]1,inactive
7,CCOCc1nnc(NC(=O)CCC2CCCCC2)s1,inactive
8,CCOC(=O)Cc1csc(SCc2cc(=O)oc3cc(O)ccc23)n1,inactive
9,CC(C)CC(=O)N/C(N)=N/c1nc2ccccc2s1,inactive
10,FC(F)Oc1ccc(NC(=S)NCc2ccco2)cc1Cl,inactive
11,Cc1onc(-c2ccccc2)c1C(=O)NNC(=S)NC(=O)c1ccc(F)cc1,inactive
12,Cc1ccc(S(=O)(=O)N(C)c2nc3ccccc3n3c(C(C)C)nnc23)cc1,inactive
13,O=C(C1CCN(S(=O)(=O)c2cnc[nH]2)CC1)N1CCN(Cc2ccc3c(c2)OCO3)CC1,inactive
14,Cc1ccc2nc(Nc3ccccc3)cc(C)c2c1,inactive
15,CCN(C(=O)CSc1nnc2ccccn12)C1CCS(=O)(=O)C1 (stereo not drawn),inactive
16,COC(=O)c1ccc(COC(=O)C2CCN(S(=O)(=O)c3c(Cl)cccc3Cl)CC2)o1,inactive
17,CN1/C(=C\C=C2\N=C(c3ccc(F)cc3)OC2=O)C(C)(C)c2ccccc21,inactive
18,O=C(CN1CCN(c2ccccn2)CC1)NC1CCCCC1,inactive
19,COc1ccc(-n2c(SCC(=O)NCc3ccco3)nnc2-c2c[nH]c3ccccc23)cc1,inactive
20,Cc1c(C(=O)N2CCN(c3ccc(F)cc3)CC2)oc2c1C(=O)CCC2,inactive
21,Cc1nn(-c2ccccc2)c(C)c1NC(=O)COc1ccc(Cl)cc1Cl,inactive
22,O=C(COc1ccc(Cl)cc1)NC(=S)Nc1ccccc1N1CCOCC1,inactive
23,COc1ccc(S(=O)(=O)N2CCOCC2)c(C)c1C,inactive

row,Structure (SMILES),fluorescence ratio F(max-min)/F0
1,CCOC(=O)C1=C(O)/C(=C/c2cc(C)n(-c3ccccc3)c2C)N=C1C,inactive
2,Cc1nn(-c2ccccc2)c2c1C(c1ccc(F)cc1)C(C#N)=C(N)O2 (stereo not drawn),inactive
3,O=C(O)CSC(NC(=O)c1cccnc1)(C(F)(F)F)C(F)(F)F,inactive
4,COc1ccc(Nc2nc(-c3cccnc3)nc3ccccc23)cn1,inactive
5,CC(C)OCCCNc1ncnc2c1[nH]c1ccc(F)cc12,inactive
6,Cc1ccnc(-n2sc3ccccc3c2=O)n1,inactive
7,O=C(Nc1nc2c(F)cc(F)cc2s1)C1COc2ccccc2O1 (stereo not drawn),inactive
8,Cc1nc2ccccc2cc1OCc1ccc(F)cc1,inactive
9,COc1cc(C(F)(F)F)nc2c(Br)c(C(C)(C)C)nn12,inactive
10,C=CCNC(=O)c1csc(-c2ccccc2)n1,inactive
11,CCOc1ccc(NC(=O)CCNC(=O)c2ccc(Br)cc2)cc1,inactive
12,C=CCNC(=O)c1cc(-c2ccccc2O)on1,inactive
13,CCOC(=O)CNC(=O)CSc1nc2cccnc2n1CC,inactive
14,S=C(NCc1ccc(Cl)cc1)NC12CC3CC(CC(C3)C1)C2,inactive
15,COc1cc2c(cc1O)C(SC)=NC(C)(C)C2,inactive
16,COc1ccc(C(=O)NC(=S)NNC(=O)CCc2ccccc2)cc1,inactive
17,COc1cc(C2/C(=C(\O)c3ccc4c(c3)CC(C)O4)C(=O)C(=O)N2Cc2ccco2)ccc1O (stereo not drawn),inactive
18,CCOC(=O)c1[nH]c2ccc(C)cc2c1N=C(C)N(C)C,inactive
19,O=C(Cc1ccccn1)c1ccc(O)cc1O,inactive
20,CN(c1cccc(NC(=O)Nc2ccc(Cl)cc2)c1)S(C)(=O)=O,inactive
21,COc1cccc(CNC(=O)C2CCN(S(=O)(=O)c3cccc4cccnc34)CC2)c1,inactive
